Screening results: PubChem BioAssay, National Center for Advancing Translational Sciences (NCATS)
Rab9 prom act – Rab9 promoter activation. Huh7 Rab9 promoter-luciferase reporter, luminescence, 24 h. Potency, µM (doses to about 9.22 µM), without a hit: at the highest dose activation, negative = inhibition, hits mostly activators. actives 2.8% (n = 320,000); also: % of control where 0% means no effect; nearly all actives have a fitted effect of over 60% in size
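Luminescence from Amplite-detected luciferase (10 minutes, ambient) reports Rab9 promoter activation. Before that, stable Rab9-luciferase Huh7 cells (1500/well, reduced-serum OP-MEM I plus 10% FBS) were exposed to compound for 24 hours at 37C.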
FLuc modulator – counter-screen for miR-21 project: firefly luciferase inhibitors or activators; P08659; purified FLuc, Km substrates, luminescence inhibition; Potency, µM (titrated, usually from 57.5 µM), for inactives: at the highest dose activity change, negative = inhibition, most hits filed as inhibitors; actives 6.9% (n = 360,000);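 also: plate controls were vehicle for no effect and reference inhibitor for full effect; nearly all actives have a fitted effect of over 55% in size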
Target sequence (P08659 whole entry, looked up): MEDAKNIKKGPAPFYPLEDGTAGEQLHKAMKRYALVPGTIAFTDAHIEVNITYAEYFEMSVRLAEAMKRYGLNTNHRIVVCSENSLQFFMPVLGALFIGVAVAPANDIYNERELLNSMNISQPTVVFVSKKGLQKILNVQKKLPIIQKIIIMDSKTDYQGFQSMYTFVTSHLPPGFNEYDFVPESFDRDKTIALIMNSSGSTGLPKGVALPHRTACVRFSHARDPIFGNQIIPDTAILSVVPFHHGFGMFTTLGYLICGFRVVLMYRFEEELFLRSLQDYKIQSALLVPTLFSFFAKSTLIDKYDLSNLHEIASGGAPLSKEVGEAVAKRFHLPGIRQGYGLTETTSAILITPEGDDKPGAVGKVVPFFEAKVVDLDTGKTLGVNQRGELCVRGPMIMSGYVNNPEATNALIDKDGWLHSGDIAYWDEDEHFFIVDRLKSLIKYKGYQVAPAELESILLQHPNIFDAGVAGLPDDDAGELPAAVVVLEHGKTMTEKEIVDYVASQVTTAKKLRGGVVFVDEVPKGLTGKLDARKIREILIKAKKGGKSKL
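Purified P. pyralis luciferase (10nM final) with 10uM D-luciferin and 10uM ATP (Km levels) in 50mM Tris acetate pH 7.5, 10mM Mg acetate, 0.01% Tween-20, 0.05% BSA; qHTS 6-point titration, ~60 µM downward; luminescence read.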
NPC1 prom act – NPC1 promoter activation; Huh7 NPC1 promoter luciferase reporter, 24 h; Potency, µM (highest dose often 9.22 µM), for inactives: at the top dose activation, hits mostly activators; actives 2.4% (n = 320,000); also: % of control where 0% means no effect; nearly all actives have a fitted effect of over 60% in size
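Stably transfected Huh7 (NPC1 promoter→luciferase), 1500 cells/well in Opti-MEM + 10% FBS, 2 h settle, then compound 24 h at 37 °C. Luminescence after 10 min with Amplite reagent.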
SMN2 splice enh – SMN2 splice variant enhancement | HEK293 SMN2-luciferase splicing reporter, luminescence, 30-36 h | Potency, µM (top dose mostly 46.1 µM), inactives show at the top dose activity change, positive = activation, usual class: activators | actives 2.8% (n = 210,000); also: % of control where 0% means no effect; nearly all actives have a fitted effect of over 55% in size
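qHTS luciferase splicing reporter: luminescence rises when SMN2 exon 7 is included in transfected HEK293 cells. Compound exposure lasted 30-36 h at 37C, with 4.5 mM final sodium butyrate as control, followed by a ONE-Glo read.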
ELG1 repair inh – inhibitors of ELG1-dependent DNA repair in HEK293T cells; Potency, µM (top dose mostly 46.1 µM), inactives show at the highest dose activity change, negative = inhibition, hits mostly inhibitors; AID 504467; actives 2.3% (n = 330,000); HEK293T ELG1-luciferase reporter, luminescence, 16 h; DNA damage induced by 5-fluorouridine; also: % is scaled to controls: 0 for no effect and ±100 for the full control effect; nearly all actives have a fitted effect of over 55% in size
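Quantitative HTS, concentration-response format. 2,000 cells/well co-treated with 5-fluorouridine and compound, 16 hr in 5% CO2 at 37 °C; ONE-Glo luminescence read after 30 min.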
ELG1 genotoxic – genotoxicity induction in ELG1-luciferase HEK293T cells; HEK293T ELG1-luciferase reporter, luminescence, 16 h; Potency, µM (highest dose often 46 µM), for inactives: top-dose activity change, positive = activation, actives largely listed as activators; actives 1.3% (n = 330,000); AID 504466; also: % of control where 0% means no effect; nearly all actives have a fitted effect of over 60% in size
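HEK293T cells expressing luciferase-tagged ELG1 were treated with compound or DMSO for 16 hr at 37°C. Luciferase activity was then read after 30 min with ONE-Glo at room temperature; rising signal flags genetic stress.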
* hit, by the source's call; u = inconclusive; x = no result shown; [ ] = another dose, or the depositor's remark. The list is not random: actives were taken first. Their share in the collection is about 9.3%. Calls follow the shape of the dose curve; as a rule, active = well fitted curve in the direction sought with a large enough effect; inconclusive = small, poorly fitted or top-dose-only effect, or another doubt; inactive = no such curve, though single readings can be large; an effect the other way counts as inactive or inconclusive. Potency is read from the fitted curve at half-maximal effect.

SMILES | Rab9 prom act | FLuc modulator | NPC1 prom act | SMN2 splice enh | ELG1 repair inh | ELG1 genotoxic
O=C(COC(=O)/C=C/c1ccccc1)Nc1nnc(-c2ccccc2)o1 | 4% | 2% | -3% | x | -1% | 0%
COc1cccc(C(=O)Nc2ccccc2NC(=O)c2cccc(OC)c2)c1 | -2% | -7% | -4% | x | u | -7%
O=c1[nH]c(C2CCN(S(=O)(=O)c3ccccc3C(F)(F)F)CC2)nc2c1nnn2Cc1ccccc1 | -2% | 1% | -2% | x | u | -1%
Cc1ccc(-c2noc(CSc3nnc(C)n3-c3ccc(C)c(C)c3)n2)cc1 | x | -12% | x | -17% | x | x
O=C(Cn1nnc(-c2ccc3c(c2)OCO3)n1)Nc1ccccc1C(=O)O | 27% | 15µM* | u | x | u | u
CC(C)(C)C1CCC(OC(=O)CN2CCCCC2)CC1 (stereo unspecified) | 15% | 19µM* | 21% | x | 16% | 10%
Cc1ccc(C(=O)COC(=O)c2nc3nccc(C)n3n2)c(C)c1 | -1% | -4% | -1% | x | 11% | -1%
O=C(Nc1nnc(C2CCCCC2)s1)c1cccs1 | 2.8µM* | 4.8µM* | 2.2µM* | 14µM* | u | u
COc1ccc(OC)c(/C=N/Nc2nncn2/N=C/c2cc(OC)ccc2OC)c1 | -2% | 15µM* | -9% | 5% | u | -2%
COc1cccc(OC)c1C(=O)Nn1c(-c2cccs2)nc2ccccc2c1=O | 8% | -4% | 0% | 5% | u | -5%
CCn1c(COc2ccc(Cl)cc2)nnc1SCc1nc2ccccc2[nH]1 | -3% | -1% | -4% | -53% | u | -12%
CCCOc1ccc(C(=O)NCC(c2ccc(OC)cc2)N2CCCCC2)cc1 (stereo unspecified) | x | -2% | x | -7% | x | x
COc1ccc(O)c(/C=N/N2CCCCC2)c1 | 2µM* | 9.5µM* | 3.2µM* | x | u | u
Cn1c(=O)c2c(SCc3ccccn3)nc(C3CC3)nc2n(C)c1=O | 13% | -1% | 0% | 29% | 10% | 16µM*
O=C(NC(=S)Nc1ncc(Br)cc1Br)c1ccccc1 | 11% | 21µM* | u | x | u | u
COc1ccc(/C=C2\SC(=O)N(CCNC(=O)Cn3cnnn3)C2=O)cc1 | 3.2µM* | 12µM* | 2.8µM* | 7.9µM* | u | 4µM*
CNc1cnn(-c2ccc(C)cc2)c(=O)c1Cl | 3.2µM* | 13µM* | 1.6µM* | 11µM* | u | u
CN(CC(=O)Nc1ccc(F)cc1)C(=O)c1cc(-c2ccco2)nc2ccccc12 | 10% | u | -1% | x | u | -37%
CCCOc1ccc(/C=N/Nc2cc(N3CCOCC3)ncn2)c(O)c1 | -45% | -5% | -39% | x | 2.9µM* | 18%
CN(C)c1ccc(/C=C2\CCC/C(=C\c3ccccc3)C2=O)cc1 | 24% | 12µM* | 28% | 18% | u | u
COC(=O)c1ccccc1S(=O)(=O)Nc1ccc2cn[nH]c2c1 | -3% | 4% | 0% | -13% | -9% | 1%
O=C(O)c1ccc(-c2ccc(/C=N/Nc3ccc([N+](=O)[O-])cc3)o2)cc1 | 22% | 17µM* | 23% | x | 18% | 0%
N#Cc1ccccc1OCC(=O)Nc1ccc2c(c1)OCCO2 | 1.4µM* | 9.5µM* | u | x | u | u
COc1ccc(-c2noc(CN(C(=O)c3c(-c4ccccc4Cl)noc3C)C(C)C)n2)cc1 | -10% | -1% | -3% | x | u | -20%
O=c1cc(-c2ccc(O)c(O)c2)oc2ccccc12 | x | x | x | 14µM* | x | x
SMILES | Rab9 prom act | FLuc modulator | NPC1 prom act | SMN2 splice enh | ELG1 repair inh | ELG1 genotoxic
O=C(COCc1cc(-c2cccs2)on1)N1CCN(c2ccc(F)cc2)CC1 | x | 4% | x | x | x | x
COc1ccc(NC(=O)C(OC(=O)c2cnccn2)c2ccccc2)cc1Cl (stereo unspecified) | 3% | -1% | 11% | x | 8% | 7%
COC(=O)c1ccccc1NC(=O)c1ccc(-c2cccc(Cl)c2)o1 | 19% | 3% | u | 10µM* | u | u
COC(=O)c1ccc(CNC(=O)CSC2=NCCS2)cc1 | 0% | -6% | -1% | 9% | 8% | -3%
O=C(CCCCCn1c(=O)[nH]c2ccccc2c1=O)N1CCN(Cc2ccc3c(c2)OCO3)CC1 | -10% | 0% | 0% | -19% | 18µM* | -17%
O=C(N/N=C\c1ccc2c(c1)CCC2)c1ccccc1O | x | x | x | 0%[9.22 µM] | x | x
O=C(NCc1cccc(Cl)c1)NCc1cccc(Cl)c1 | 1% | 0% | 1% | 14% | u | 1%
O=C(CCN1CCC(c2ccccc2)C1)c1cccs1 (stereo unspecified) | -5% | -3% | 3% | -17% | 0% | -5%
O=C(/C=C/c1ccccc1)NCCC1=CCCCC1 | 2.8µM* | 9.5µM* | u | 11µM* | u | u
Cc1cc2n(n1)C(c1ccc3c(c1)OCO3)Nc1c(C)cccc1-2 (stereo unspecified) | -2% | -7% | -1% | 4µM* | 0% | -4%
COc1c2ccoc2nc2c(OC)c(OC[C@@H](O)C(C)(C)O)ccc12 | -3% | u | 3% | x | u | -7%
Cc1ccccc1NC(=O)CSc1nc(COc2ccccc2)nc2ccccc12 | -3% | -4% | 0% | -21% | 26µM* | -8%
COc1ccc(-c2cc(C(F)(F)F)n3ncc(C(=O)N4CCc5ccccc5C4)c3n2)cc1 | -7% | 5% | -10% | x | 12µM* | -8%
CC(C)C(=O)Nc1ccccc1C(=O)N/N=C/c1ccc([N+](=O)[O-])cc1 | 1% | u | 3% | 11% | -7% | 0%
CC1(C)C(=O)CC[C@@]2(C)C1CC(O)[C@@]1(C)C3=CC(=O)OC(c4ccoc4)[C@]3(C)CCC21 (stereo partly specified) | x | x | x | -16% | x | x
